Laboratory results from PMC4336329 (PLoS ONE, 2015).
The campaign covered roughly 310,000 compounds. About 14,000 (4.5%) showed an effect of 50% or more. The effect is printed as a negative number. Shown is part of a subset that was picked to be rich in strong results.

What follows are molecules tested against human ether-à-go-go-related gene (hERG) potassium channel (human, UniProt Q12809) (assay: primary screen, population patch clamp on CHO cells stably expressing hERG; higher = less effect of the substance).
human ether-à-go-go-related gene (hERG) potassium channel, sequence (Q12809 whole entry, looked up): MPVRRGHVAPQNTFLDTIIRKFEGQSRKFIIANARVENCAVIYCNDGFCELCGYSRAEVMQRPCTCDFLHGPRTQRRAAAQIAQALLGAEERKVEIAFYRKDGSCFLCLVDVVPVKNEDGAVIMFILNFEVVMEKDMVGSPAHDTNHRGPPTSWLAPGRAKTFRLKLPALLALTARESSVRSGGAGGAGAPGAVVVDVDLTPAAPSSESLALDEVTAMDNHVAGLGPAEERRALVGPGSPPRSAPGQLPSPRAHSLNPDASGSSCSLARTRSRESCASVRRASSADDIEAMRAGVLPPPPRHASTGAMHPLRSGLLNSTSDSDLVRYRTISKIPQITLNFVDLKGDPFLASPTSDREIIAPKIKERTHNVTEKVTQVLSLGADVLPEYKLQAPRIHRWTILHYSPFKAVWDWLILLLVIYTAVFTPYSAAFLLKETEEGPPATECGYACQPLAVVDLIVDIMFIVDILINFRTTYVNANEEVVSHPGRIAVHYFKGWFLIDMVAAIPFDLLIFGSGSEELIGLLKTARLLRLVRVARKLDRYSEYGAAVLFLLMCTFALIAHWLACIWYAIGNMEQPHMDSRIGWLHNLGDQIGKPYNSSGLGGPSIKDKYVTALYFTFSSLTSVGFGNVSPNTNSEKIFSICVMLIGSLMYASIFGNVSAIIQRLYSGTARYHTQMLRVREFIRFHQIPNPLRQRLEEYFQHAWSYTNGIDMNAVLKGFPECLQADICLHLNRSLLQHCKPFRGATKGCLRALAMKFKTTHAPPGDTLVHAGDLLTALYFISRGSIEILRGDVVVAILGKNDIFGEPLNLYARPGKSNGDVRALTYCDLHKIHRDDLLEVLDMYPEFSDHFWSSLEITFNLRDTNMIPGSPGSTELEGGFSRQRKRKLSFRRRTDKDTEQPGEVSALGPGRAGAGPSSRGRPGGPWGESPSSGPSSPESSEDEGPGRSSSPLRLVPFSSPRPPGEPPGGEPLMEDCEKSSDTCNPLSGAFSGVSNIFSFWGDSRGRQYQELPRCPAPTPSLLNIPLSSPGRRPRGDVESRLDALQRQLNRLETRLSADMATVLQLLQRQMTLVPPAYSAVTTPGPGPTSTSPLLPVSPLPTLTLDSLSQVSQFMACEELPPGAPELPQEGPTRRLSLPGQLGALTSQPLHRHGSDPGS
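Note: peak tail current of the secondary pulse compared with the same well before compound.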

SMILES | hERG current change (%, negative = inhibition) at 10uM
Fc1ccc(-n2cc(-c3ccccc3)[n+]3c2SCC3)cc1.[Br-] | -22.7%
CSc1cccc(NC(C)C(=O)NCc2ccccc2)c1 (stereo not shown) | 2.74%
CC(=O)N1CCN(Cc2nc(C(c3ccccc3)c3ccccc3)no2)CC1 | 10.8%
CCOc1ccc(Cl)cc1S(=O)(=O)N1CCC(C(=O)NCC2CCCO2)CC1 (stereo not shown) | -2.63%
O=C(Nc1ccc(N2CCCC2)c(Cl)c1)c1ccc(Br)o1 | -7.29%
O=C(NC1CCN(Cc2ccccc2Cl)CC1)c1ccccc1 | -65.2%
COc1ccc(C(CNC(=O)COc2ccc(Br)cc2F)N2CCCC2)cc1 (stereo not shown) | -78.6%
CC(C)(C)CC(=O)Nc1nn[nH]n1 | 24.3%
O=C1CC(c2ccccc2)CC(O)=C1C=NCCN1CCN(C(=S)Nc2cccc(Cl)c2)CC1 (stereo not shown) | -39.4%
CCOc1cc(S(=O)(=O)NC2CC(C)(C)NC(C)(C)C2)ccc1F | -9.91%
CCOCCCn1c(=N)c(C(=O)NCCN2CCOCC2)cc2c(=O)n3cccc(C)c3nc21 | -53.6%
CCOc1ccc(CNc2nc3ccccc3n2CCN2CCOCC2)cc1.Cl | -64.2%
O=C(NC1CCCCCC1)c1ccc(CN2CCOCC2)cc1 | 11.3%
CCn1cc2nc(SCC(=O)Nc3ccc(OC)cc3OC)n(Cc3ccc(OC)cc3)c(=O)c2n1 | 1.42%
COc1ccc(NC(C)=O)cc1NC(=O)CN1CCN(S(=O)(=O)c2ccc(C(C)C)cc2)CC1 | -9.86%
COc1cc(CC(=O)OCC(=O)Nc2cc([N+](=O)[O-])ccc2F)cc(OC)c1OC | -38.9%
COc1ccc(CCC(=O)N(C)CC(=O)Nc2ccc(Cl)c(C(F)(F)F)c2)cc1 | 22.2%
CCc1ccc(NC(=O)Nc2cc(C(=O)NCC3CCCO3)ccc2N2CC3CC(C2)c2cccc(=O)n2C3)cc1 (stereo not shown) | -17.6%
CCOC(=O)C1=C(C)N(c2ccc(Cl)cc2)C(=O)NC1c1cccc([N+](=O)[O-])c1 (stereo not shown) | -24.8%
COc1ccc(N2CCN(C(C)C(=O)Nc3nnc(C)s3)CC2)cc1.Cl (stereo not shown) | -1.41%
Cc1ccccc1Nc1nc(N2CCOCC2)nc(N2CCOCC2)n1.Cl | 14%
CCOc1ccccc1CNC(=O)c1ccc(Sc2ccc(Cl)cc2)c(NC(C)=O)c1 | -19.4%
Cn1c(N2CCN(C(c3ccccc3)c3ccccc3)CC2)nc2ccccc21 | -51.7%
N=c1c(C(=O)NCCN2CCOCC2)cc2c(=O)n3ccccc3nc2n1Cc1ccc(F)cc1 | -76.5%

SMILES | hERG current change (%, negative = inhibition) at 10uM
COc1ccc(-c2c(C#Cc3ccsc3)c3cc(-c4ccc5[nH]ccc5c4)ccc3n2C)cc1 | 24.1%
Clc1ccc(-c2nc(NCCCN3CCOCC3)c3ccccc3n2)cc1 | -18.9%
COCCNC(=O)c1ccc(CS(=O)(=O)c2cccc(C(F)(F)F)c2)o1 | 4.09%
CN(Cc1nc(-c2cccnc2)no1)S(=O)(=O)c1ccc(Br)cc1 | -46%
CN(CCOc1ccccc1)C(=O)C1CCC(=O)N(CCc2ccc(Cl)cc2)C1 (stereo not shown) | -84.9%
CC(C)(C)c1ccc(OCCC(=O)Nc2cccc(S(=O)(=O)N3CCCCC3)c2)cc1 | 16.4%
CCOC(=O)Cc1csc(NC(=O)Cc2ccc(Cl)cc2)n1 | -15.1%
c1ccc2c(c1)NC1(CCCC1)n1c-2nc2ccccc21 | -9.46%
CCOc1ccc(CC(=O)NC2CCN(Cc3ccccc3)CC2)cc1 | -6.23%
COc1ccccc1N1CCN(C(=O)CCc2nnc3ccc(N4CCC(C)CC4)nn23)CC1 | -33.5%
Br.Cc1cc(C)cc(OCC(=O)NN2Cc3ccccc3C2=N)c1 | -11.6%
O=C(C1=C[C@@H](c2ccc(C(F)(F)F)cc2)C[C@@H](OCCCCO)O1)N1CCCCCCC1 | -51.3%
O=C(c1cc2nc(-c3ccccc3)cc(-c3ccccc3)n2n1)N1CCN(C(=O)c2ccco2)CC1 | -56.9%
Cc1cc(C)n(CC(=O)c2ccccc2)c(=O)c1C#N | 10.9%
O=C(CSc1nc2c(sc3ccccc32)c(=O)n1CCc1ccccc1)NCc1ccco1 | -8.32%
Cc1sc(NC(=O)c2ccccc2)c(C(c2ccccn2)N2CCN(CCO)CC2)c1C (stereo not shown) | -53.7%
c1ccc(C[C@H]2CN=C(Nc3ccccc3)N2CCC2CCCC2)cc1 | -70.4%
CCOC(=O)c1cc2c(=O)n3ccccc3nc2n(C(C)C)c1=NC(=O)c1ccco1 | -56.8%
Cc1ccc(NC2CCCN(C(=O)c3cnc4ccccn4c3=O)C2)cc1C (stereo not shown) | -3.33%
CCN(CC)CCCN=Cc1c(-c2ccccc2)[nH]n(-c2nc3ccccc3s2)c1=O | -78.2%
CCCn1nnc(NC(=O)COc2ccc(C3CCCCC3)cc2)n1 | -31.1%
COc1cccc(CN2CC(C(=O)NCCSc3nnnn3C)CCC2=O)c1 (stereo not shown) | 18%
O=C(CCC(=O)Nc1cccc(C(F)(F)F)c1)NCC1CCCO1 (stereo not shown) | 11.1%
C/C(=C\c1ccc(C)o1)C(=O)c1c(C)cc(C)[nH]c1=O | 11.5%

SMILES | hERG current change (%, negative = inhibition) at 10uM
Cc1ccc(Cl)cc1N1CCN(S(=O)(=O)c2cccc(S(=O)(=O)N3CCCC3)c2)CC1 | 2.64%
Cc1cc(=O)oc2cc(Oc3ccc([N+](=O)[O-])cc3[N+](=O)[O-])ccc12 | -64.4%
Oc1ccc(N=Nc2cccc(C(F)(F)F)c2)cc1C=Nc1ccc(N2CCOCC2)cc1 | 15.6%
CCOc1ncccc1C(=O)Nc1ccc(F)c(Cl)c1 | 24.1%
COc1cccc(NC(=S)N(C)C2CCN(C)CC2)c1 | 11%
COc1cccc(NC(=O)Cn2c(=O)n(C)c(=O)c3sc4c(c32)COC(C)(C)C4)c1 | 6.82%
Cc1ccc(CNC(=O)CSc2nc3[nH]ncc3c(=O)[nH]2)cc1 | 4.89%
COc1ccccc1CNC(=O)CC(C)c1ccccc1 (stereo not shown) | 4.63%
COc1ccc(CCNC(=O)c2cccc(S(=O)(=O)N3CCOCC3)c2)cc1OC | 1.15%
COc1ccc(C(=O)N2CCC3(CC2)NCCc2[nH]cnc23)cc1 | -18.8%
CSc1ccccc1OCc1cc(C(=O)N(C)C(C)c2nc(C)cs2)no1 (stereo not shown) | -63.6%
Cc1c(Cl)cccc1NC(=S)NCc1ccco1 | 4.12%
Cc1c(C(=O)N(C)CCC#N)oc2ccc(S(=O)(=O)N3CCOCC3)cc12 | 10.1%
O=C(N/N=C/c1ccoc1)c1cccc([N+](=O)[O-])c1 | 9.75%
COc1ccccc1CN(C)S(=O)(=O)c1cccs1 | 4.72%
C/C(=N/NC(=O)CN1CCN(Cc2ccccc2)CC1)c1ccc([N+](=O)[O-])cc1 | -76.5%
Cc1occc1C(=O)N1CCN(c2ccccc2)CC1 | -8.67%
Cc1onc(-c2c(Cl)cccc2Cl)c1C(=O)n1nnc2ccccc21 | -3.48%
CC(NC(=O)c1ccc(Cl)cc1)c1nnc(SCC(=O)NC2=NCCS2)n1C (stereo not shown) | 22.3%
CCc1ccc(-c2csc3[n+]2CCN3C(C)=O)cc1.[Br-] | -29.1%
Cl.Fc1ccc(Nc2nc(N3CCOCC3)nc(N3CCOCC3)n2)cc1 | 4.26%
Cc1cc2oc(=O)cc(CN3CCCCC3)c2cc1O | -1.42%
CC(C)=CCC(C)(C)C1OCCN1C(=O)c1ccccc1 (stereo not shown) | -18.7%
CCN1CCN(C(=S)Nc2ccc3nc4n(c(=O)c3c2)CCCCC4)CC1 | 1.83%

SMILES | hERG current change (%, negative = inhibition) at 10uM
CCC(C)N(C(=O)C(F)(F)F)C(C(=O)NC1CCCCC1)c1ccncc1 (stereo not shown) | 7.62%
CC(=O)Nc1ccc(S(=O)(=O)N(C)CC(=O)Nc2cccc(S(=O)(=O)N3CCCC3)c2)cc1 | -8.1%
COc1ccc(-c2cc(=O)oc3c(C)c(OCC(=O)Nc4cccnc4)ccc23)cc1 | -11.6%
COc1ccccc1C(=O)N(Cc1ccccc1)c1ccc(C)cc1 | -2.96%
C=CCNC(=O)c1c2c(nc3ccccc13)-c1ccccc1CC2 | -46.4%
O=C(c1ccc2c(c1)N(Cc1ccc(F)cc1)CCS2)N1CCOCC1 | -23.3%
Nc1ccccc1C(=O)NCCCN1CCOCC1 | 15.6%
CCOc1[nH]n(-c2ccccc2)c(=O)c1C=Nc1ccccc1 | -2.58%
O=C1OC(CC(=O)N(Cc2nnc(-c3ccccc3Cl)o2)C2CC2)c2ccccc21 (stereo not shown) | -40.3%
Cc1ccccc1NC(=S)N/N=C1\CC(C)(C)Oc2ccc(O)cc21 | 42.1%
Cc1cc(C)c2c(CN3CCN(C)CC3)cc(=O)oc2c1 | -73.3%
CCOC(=O)c1[nH]ncc1CN1CCC(Cc2ccccc2)(C(=O)OCC)CC1 | -35.3%
COc1ccc(NC(=O)CCNS(=O)(=O)c2ccc3c(c2)CCC(=O)N3)cc1 | -2.85%
CCCn1nc(C(=O)NCc2ccc3c(c2)OCO3)c2ccccc2c1=O | 1.89%
CCCc1[nH]n(-c2nc3ccccc3s2)c(=O)c1C=NCC(C)C | -75.4%
CC(C)Cc1nnc(NC(=O)CCC(=O)N2CCN(c3ccc(F)cc3)CC2)s1 | 1.08%
Cn1c(=O)c([N+](=O)[O-])c(NCc2ccccc2)c2ccccc21 | 9.94%
CCNC(=S)Nc1ccc(Cc2nc3ccccc3[nH]2)cc1 | 9.19%
COc1cc(CN2CCNCC2)cc(OC)c1OC.Cl | 5.64%
O=C(c1ccc(CS(=O)Cc2ccc(Cl)cc2)o1)N1CCN(c2ccc(F)cc2)CC1 (stereo not shown) | -62.1%
CN(Cc1ccc(C(F)(F)F)cc1)C(=O)c1ccc(Oc2ccccc2)cc1 | 13.1%
CCCc1cc(=O)oc2cc(C)cc(OC(C)C(=O)NCCCn3ccnc3)c12 (stereo not shown) | -65.3%
